Compounds without any hit were thinned out: in the full panel of roughly 83,000, 20% have a hit.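 Assay: single dose, 48 h. Readout: percent growth (0 = no net growth; negative = cell death). Active: <10.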 Activity calls are given as the source filed them.
system: SR leukemia; assay: NCI-60 one-dose screen, 48 h (100 = growth as untreated, 0 = no growth, -100 = all killed); conditions: 10 µM unless noted
Experimental: Growth inhibition of the SR human tumor cell line is measured as a screen for anti-cancer activity. Cells are grown in 96 well plates and exposed to the test compound for 48 hours. Compounds are tested at a single concentration, which is 10^-5 M for most compounds. The reported endpoint is percent growth (GI% or GIPRCNT), where numbers from 0 - 100% represent growth inhibition, and numbers from -100% - 0 represent cell death. For example, a value of 40 represents 60% growth inhibition. A value of 0 means no net growth occurred over the course of the experiment. A value of -40 indicates 40% of cells at the beginning of the experiment died by the end of the experiment. A value of -100 means all cells are dead at the end of the experiment.
NCI-60 Human Tumor Cell Lines Screen was performed using the standard one-dose NCI protocol, which is described in more detail at https://dtp.cancer.gov/discovery_development/nci-60/default.htm.
Compounds with GIPRCNT values below 10 were considered active. Activity score was based on GIPRCNT using the following formula: […]
Score is 0 for GIPRCNT values of 100 or above, 50 for GIPRCNT values of 0, and 100 for GIPRCNT values of -100.

Compound | growth
CCC1(C)CC(CCNCc2ccccc2O)(c2ccc(C)cc2)CCO1 (stereo not given) | 96% (inactive)
CN(CCCCN(C)CCOS(C)(=O)=O)CCOS(C)(=O)=O | 12.1% (inactive)
CN(C)C1C(=O)C(C(N)=O)=C(O)C2(O)C(=O)C3=C(O)c4c(O)cccc4C(C)(O)C3CC12.[Cl][Sb]([Cl])[Cl] (stereo not given) | 19.2% (inactive)
COC(=O)C1CCC(NC(=O)c2csc([C@@H](C[C@H](C(C)C)N(C)C(=O)[C@@H](NC(=O)[C@H]3CCCCN3C)C(C)C)OC(C)=O)n2)CC1 (stereo not given in full) | 20.1% (inactive)
CC(C)[C@@H]1NC(=O)[C@]2(C)CSC(=N2)c2csc(n2)CNC(=O)C[C@@H](/C=C/CCS)OC1=O | 12% (inactive)
Cn1cccc1C1CC(=O)N(CCC[Se]C#N)C1=O (stereo not given) | 21.2% (inactive)
CC[C@H](C)[C@H](NC(=O)[C@H]1CCCCN1C)C(=O)N(C)[C@H](C[C@@H](OC(C)=O)c1cccc(C(=O)N[C@@H](Cc2ccccc2)C[C@H](C)C(=O)O)n1)C(C)C | 18% (inactive)
COC(=O)[C@@H](C)C[C@H](Cc1ccccc1)NC(=O)c1csc([C@@H](C[C@H](C(C)C)N(C)C(=O)[C@@H](NC(=O)[C@H]2CCCCN2C)C(C(F)(F)F)C(F)(F)F)OC(C)=O)n1 | 5.49% (active)
CC(=O)O[C@H](C[C@H](C(C)C)N(C)C(=O)[C@@H](NC(=O)[C@H]1CCCCN1C)C(C)C)c1nc(C(=O)N[C@@H](Cc2ccccc2)C[C@H](C)C(=O)O)c(C(C)C)s1 | 7.04% (active)
Cn1cc(-c2csc(-c3cn(CCN4CCOCC4)c4ccccc34)n2)c2cccnc21 | 63.6% (inactive)
CCOC(=O)[C@@H](C)C[C@H](Cc1ccccc1)NC(=O)c1csc([C@@H](C[C@H](C(C)C)N(C)C(=O)CNC(=O)[C@H]2CCCCN2C)OC(C)=O)n1 | 7.72% (active)
Oc1c(O)c(Cl)c(Cl)c(Cl)c1Cl | 24.3% (inactive)
Cc1cc(C)cc(Nc2nc3c(s2)CC[C@@]2(C)C3=CC[C@@H]3[C@@H]2CC[C@]2(C)C(=O)CC[C@@H]32)c1 | 12.5% (inactive)
OCc1ccc2c(c1)OCO2 | 95.5% (inactive)
C1CCC2(CC1)OOCNCOO2 | 62.8% (inactive)
ClC1=C(Cl)C(Cl)(C2(Cl)C(Cl)=C(Cl)C(Cl)=C2Cl)C(Cl)=C1Cl | -25.3% (active)
CCCOC(=O)N[C@H]1CCc2c(Br)c(OC)c(OC)c(OC)c2-c2ccc(SC)c(=O)cc21 | 3.3% (active)
Brc1ccc2c(c1)c(-c1nc(-c3c[nH]c4ncccc34)cs1)cn2CCN1CCOCC1 | 59.7% (inactive)
COc1cc(C=Nc2cc(Cl)cc(Cl)c2)ccc1N(CCCl)CCCl | 41.2% (inactive)
COc1cc(C=Nc2cccc(C(=O)O)c2)ccc1N(CCCl)CCCl | 91.9% (inactive)

Compound | growth
COC(=O)[C@@H](C)C[C@H](Cc1ccccc1)NC(=O)c1csc([C@@H](C[C@H](C(C)C)N(C)C(=O)[C@@H](NC(=O)C23CC(NC(C)=O)(C2)C3)C2CC2)OC(C)=O)n1 | 29.1% (inactive)
CCOC(=O)[C@@H](C)C[C@H](Cc1ccccc1)NC(=O)c1csc([C@@H](C[C@H](C(C)C)N(C)C(=O)[C@H](CCC(C)C)NC(=O)[C@H]2CCCCN2C)OC(C)=O)n1 | 4.32% (active)
CCc1ccccc1[C@@H]1C[C@]2(C)CCO[C@@H]2OO1 | 102% (inactive)
C=C1C(=O)O[C@H]2[C@H]1CC/C(COC(=O)C(=O)c1cn(Cc3ccccc3)c3ccccc13)=C\CC[C@@]1(C)O[C@@H]21 | 4.96% (active)
CC1=C2[C@@H](CC1)[C@]1(C)O[C@@](C(C)C)(C[C@H]1O)[C@H]2OC(=O)C1CC1c1ccccc1 (stereo not given in full) | 92.4% (inactive)
CC1CCCC(C[N+](C)(C)C)C1=O (stereo not given) | 86.8% (inactive)
O=C(N/N=C\c1ccc(N(CCCl)CCCl)cc1)c1cccc([N+](=O)[O-])c1 | 103% (inactive)
Cc1cccc(N2CCN(C(C)C#N)CC2)c1 (stereo not given) | 98.2% (inactive)
COC(=O)[C@@H](C)C[C@H](Cc1ccccc1)NC(=O)c1csc([C@@H](C[C@H](C(C)C)N(C)C(=O)[C@@H](NC(=O)[C@H]2CCCCN2C)C2CC2)OC(C)=O)n1 | 2.03% (active)
C/C(=C\c1ccn(-c2ccc(N)cc2C(F)(F)F)n1)[C@@H]1C[C@@H]2O[C@]2(C)CCC[C@H](C)[C@H](O)[C@@H](C)C(=O)C(C)(C)[C@@H](O)CC(=O)O1 | 12.2% (inactive)
CN1CCC(c2c[nH]c3ccccc23)C1 (stereo not given) | 96.6% (inactive)
N#C[Se]Cc1cc(-c2ccccc2)n(-c2ccc(S(N)(=O)=O)cc2)n1 | -32.5% (active)
CC[C@H](C)[C@H](NC(=O)C12C3C4C1C1C2C3C41NC(C)=O)C(=O)N(C)[C@H](C[C@@H](OC(C)=O)c1nc(C(=O)N[C@@H](Cc2ccccc2)C[C@H](C)C(=O)OC)cs1)C(C)C (stereo not given in full) | 16.6% (inactive)
Fc1c[c-]c(-c2ccccn2)c(F)c1.[CH3-].[Pt+2].c1ccc([PH+](c2ccccc2)c2ccccn2)cc1 | -2.4% (active)
CS(=O)(=O)CCN1CC2CCCC(C2)C1 | 93.9% (inactive)
C#Cc1ccc2c(c1)C(c1ccccc1F)=NCC(=O)N2C | 37.8% (inactive)
N/C(=N/N=C/c1ccncc1)N[N+](=O)[O-] | 90.9% (inactive)
CC(C)(C)C(=O)OCOP(=O)(OCOC(=O)C(C)(C)C)C1CCCN(O)C1=O (stereo not given) | 13.7% (inactive)
Cc1ccc(S(=O)(=O)C(Cl)(Cl)Cl)cc1 | 89.4% (inactive)
CCCC[C@H](NC(=O)[C@H]1CCCN1C)C(=O)N(C)[C@H](C[C@@H](OC(C)=O)c1nc(C(=O)N[C@@H](Cc2ccccc2)C[C@H](C)C(=O)OCC)cs1)C(C)C | 6.28% (active)

From PubChem BioAssay (NCI)
